The source of these data is PubChem BioAssay (NCATS).

Results filed as inconclusive are left out. Unmarked numbers belong to inactive results. Active and inactive are the calls of the source. Calls follow the shape of the dose curve; as a rule, active = well fitted cell-killing curve with a large enough effect; inconclusive = small, poorly fitted or top-dose-only effect; inactive = flat fitted curve, though single readings scatter.
Potency is read from the fitted curve at half-maximal effect.

This experiment can be described thus: Cell Viability - LYMP2-022 (AID 987). Also: nearly all actives have a fitted effect of over 55% in size.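 As to viability change, negative = cytotoxic: 0% = DMSO alone and full effect = tetraoctylammonium bromide at 92 µM.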 As to conditions: LYMP2-022 lymphoblastoid cell viability; series mostly up to 92.2 µM; viability change, negative = cytotoxic: at the top concentration. From the text:
NIH Chemical Genomics Center [NCGC]
NIH Molecular Libraries Screening Centers Network [MLSCN]
National Institutes of Environmental Health Sciences [NIEHS]
National Toxicology Program [NTP]
We have developed a 1536-well cell-based assay for quantitative high throughput screening (qHTS) against a number of cell lines to determine in vitro cytotoxicity of small molecules. This particular assay uses a human lymphoblastoid cell line (LYMP2-022) purchased from Coriell Institute for Medical Research.
NCGC Assay Protocol Summary:
The CellTiter-Glo luminescent cell viability assay (Promega) is a homogeneous method to measure the number of viable cells in culture. The end point readout of this assay is based on quantitation of intracellular ATP, an indicator of metabolic activity, using the luciferase reaction. Luciferase catalyzes the oxidation of beetle Luciferin to oxyluciferin and light in the presence of ATP. The luminescent signal is proportional to amount of ATP present.
Using the CellTiter-Glo luminescent cell viability assay, the amount of cellular ATP was measured in the lymphoblastoid cell line with complete culture medium following compound treatment for 24 hours. The assay was performed in opaque white Kalypsys 1536-well plates. In the screen, tetraoctylammonium bromide was used as positive control. Library compounds were measured for their ability to cause acute toxicity in the cell line, as reflected by a decrease in intracellular ATP levels, in a concentration-dependent manner. […] AC50 values were determined from concentration-response data modeled with the standard Hill equation.
qHTS protocol for CellTiter Glo lymphoblastoid cellular assay
[Step] [Parameter] [Value] [Description]
1. Reagent; 5 uL; 2500 lymphoblastoid cells/well
2. Time; 5 hr; 37 C incubation
4. Controls; 23 nL; Tetraoctylammonium bromide 6.4pM to 92 uM
5. Time; 24 hr; 37 C incubation
6. Reagent; 5 uL; CellTiter Glo reagent
7. Time; 30 min; Room Temperature
8. Detection; Luminescence; Viewlux plate reader
Keywords: cell viability, cytotoxicity, lymphoblastoid cell line, luminescence, NTPHTS, NTPHTS_NCGC, NIEHS, DSSTox, MLSMR, MLSCN, NIH Roadmap, qHTS, NCGC
As to `Cc1ncc([N+](=O)[O-])n1CCO`, the “viability change, negative = cytotoxic” value was -2.28%. Still for that read-out and setting: the result for `CCc1cc(C(N)=S)ccn1` reads -1.01%; that for `NC(N)=NC(N)=NCCc1ccccc1`, -24%; that for `CC1=NN(c2ccccc2)C(=O)C1`, -20.9%. Consider `Cc1ccnc2c1NC(=O)c1cccnc1N2C1CC1`, for which the “viability change, negative = cytotoxic” value is -16%.

For the compound `C[C@]12C=CC(=O)C=C1CC[C@@H]1[C@@H]2C(=O)C[C@@]2(C)[C@H]1CC[C@]2(O)C(=O)CO`, the “viability change, negative = cytotoxic” value was -14.7%. As to `N=C(N)c1ccc(OCCCCCOc2ccc(C(=N)N)cc2)cc1`, the Potency was 39.8 µM (active). Regarding `O=C(O)c1cc(=O)[nH]c(=O)[nH]1`, the “viability change, negative = cytotoxic” value is -10.3%. The same measure, in the same setting: the result for `Cc1nnc(NS(=O)(=O)c2ccc(N)cc2)s1` reads -2.36%. Turning to `NNC(=O)c1ccncc1`, the “viability change, negative = cytotoxic” value was -15.1%. Consider `CN(C)c1ccc(C(=C2C=CC(=[N+](C)C)C=C2)c2ccc(N(C)C)cc2)cc1`, for which the Potency was 0.794 µM (active).

For the compound `Cc1cc(NS(=O)(=O)c2ccc(N)cc2)no1`, the “viability change, negative = cytotoxic” value was -5.7%. As for `CC[C@H](C)C(=O)O[C@H]1C[C@@H](C)C=C2C=C[C@H](C)[C@H](CC[C@@H]3C[C@@H](O)CC(=O)O3)[C@H]21`, the “viability change, negative = cytotoxic” value was -28.2%. Take `COc1ccc2cc3[n+](cc2c1OC)CCc1cc2c(cc1-3)OCO2`: the Potency is 31.6 µM (active). As for `O=C(N[C@H](CO)[C@H](O)c1ccc([N+](=O)[O-])cc1)C(Cl)Cl`, the “viability change, negative = cytotoxic” value is 2.63%. As to `Cc1noc(NS(=O)(=O)c2ccc(N)cc2)c1C`, the “viability change, negative = cytotoxic” value is -6.61%.
